PubChem BioAssay AID651956 (Broad Institute, 2012)
Results with a measured potency or affinity are listed apart. Records with an inconclusive call do not appear. Calls of active or inactive are those of the source.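 Rule for the calls: active = in every test run, a fitted half-maximal concentration for signal decrease at or below twice the highest tested concentration; inconclusive = runs disagree, flat 30 to 70% decrease, or poor fit; inactive = the rest.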

Test: activation of miR-122 Renilla sensor silencing – cell-based, Huh7 psiCHECK-miR122, Renilla luciferase, cherry-picked, dose response (AID 651956);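 note: Renilla luciferase from a miR-122 sensor reporter so lower signal means miR-122 activation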
Details: Huh7 psiCHECK-miR122 Renilla luciferase reporter, 48 h; series mostly up to 35 µM

Row | SMILES | outcome
1 | O=C(N[C@H]1CC[C@H](CCn2cc(C3(O)CCCC3)nn2)O[C@H]1CO)c1ccccc1F | inactive
2 | CCC(=O)N1[C@H](CO)[C@H](c2ccccc2)[C@H]1CNC(=O)CN1CCOCC1 | inactive
3 | Cc1cc(CN(C)C(=O)c2cc(COc3ccc4ncccc4c3)on2)on1 | inactive
4 | C[C@H](CO)N1C[C@H](C)[C@H](CN(C)S(=O)(=O)c2ccc(F)cc2)Oc2ccc(NS(C)(=O)=O)cc2C1=O | inactive
5 | COCCN(C[C@@H]1[C@@H](c2ccccc2)[C@H](CO)N1C(=O)C1CCC1)C(C)=O | inactive
6 | CN1C(=O)c2cc(NC(=O)c3cccs3)ccc2OC[C@H]2O[C@@H](CC(=O)NCCN3CCCCC3)CC[C@H]21 | inactive
7 | CCCNC(=O)Nc1ccc2c(c1)C(=O)N(C)[C@@H]1CC[C@H](CC(=O)O)O[C@H]1CO2 | inactive
8 | CCCNC(=O)C[C@@H]1CC[C@H]2[C@@H](COc3ccc(NC(=O)c4ccc(C(F)(F)F)cc4)cc3C(=O)N2C)O1 | inactive
9 | C[C@H](NC(=O)C[C@@H]1CC[C@H]2[C@H](COc3ccc(NS(=O)(=O)c4ccc(Cl)cc4)cc3C(=O)N2C)O1)c1ccccc1 | inactive
10 | CN1C(=O)c2cc(NC(=O)c3cccs3)ccc2OC[C@@H]2O[C@H](CC(=O)NCCN3CCCCC3)CC[C@H]21 | inactive
11 | COC(=O)C[C@H]1CC[C@H]2[C@H](COc3ccc(NC(=O)NC(C)C)cc3C(=O)N2C)O1 | inactive
12 | CO[C@@H]1CN(C)C(=O)c2ccc(NS(C)(=O)=O)cc2OC[C@H](C)N(C(=O)CN(C)C)C[C@@H]1C | inactive
13 | C=CCc1c(OC)ccc2ccc(=O)oc12 | inactive
14 | COCC(=O)Nc1ccc2c(c1)C(=O)N(C)[C@@H]1CC[C@H](CC(=O)NCc3ccccc3F)O[C@H]1CO2 | inactive
15 | CN(C[C@H]1[C@H](c2ccccc2)[C@@H](CO)N1CC1CC1)C(=O)c1cccc(F)c1 | inactive
16 | CC(C)NC(=O)Nc1ccc2c(c1)C(=O)N(C)[C@@H]1CC[C@@H](CC(=O)NCC(F)(F)F)O[C@@H]1CO2 | inactive
17 | O=C(COc1ccccc1F)N1CCc2ccccc2C1 | inactive
18 | CN1C(=O)c2cc(NC(=O)C3CC3)ccc2OC[C@@H]2O[C@H](CC(=O)NC3CCC3)CC[C@H]21 | inactive
19 | CN1C(=O)c2cc(NC(=O)c3ccc4c(c3)OCO4)ccc2OC[C@H]2O[C@H](CC(=O)O)CC[C@@H]21 | inactive
20 | COc1ccccc1C#Cc1ccc2c(c1)O[C@H](CN(C)Cc1cccnc1)[C@H](C)CN([C@@H](C)CO)S2(=O)=O | inactive

Row | SMILES | outcome
21 | CCNC(=O)C[C@H]1CC[C@@H]2[C@@H](COc3ccc(NC(=O)c4cccc(C(F)(F)F)c4)cc3C(=O)N2C)O1 | inactive
22 | CC(=O)N(C[C@@H]1N[C@@H](CO)[C@H]1c1ccc(-c2ccccc2)cc1)C(C)C | inactive
23 | COc1cccc(NC(=O)Nc2ccc3c(c2)C(=O)N(C)C[C@@H](OC)[C@@H](C)CN[C@H](C)CO3)c1 | inactive
24 | CNC(=O)C[C@@H]1CC[C@H]2[C@@H](COc3ccc(NC(=O)c4ccc(C(F)(F)F)cc4)cc3C(=O)N2C)O1 | inactive
25 | COc1ccc(-c2ccc(C#N)c(OC(=O)c3c(Cl)cccc3Cl)n2)cc1 | inactive
26 | COCCNC(=O)C[C@@H]1CC[C@@H]2[C@H](COc3ccc(NS(=O)(=O)c4ccc(Cl)cc4)cc3C(=O)N2C)O1 | inactive
27 | Cc1cc(C)cc(NC(=O)Nc2ccc3c(c2)C(=O)N(C)[C@@H]2CC[C@H](CC(=O)O)O[C@@H]2CO3)c1 | inactive
28 | COc1cccc(CNC(=O)C[C@H]2CC[C@@H]3[C@H](COc4ccc(NC(C)=O)cc4C(=O)N3C)O2)c1 | inactive
29 | CCC(=O)N1[C@H](CO)[C@H]2c3ccccc3N(C(=O)CC(F)(F)F)C[C@H]21 | inactive
30 | N#Cc1ccc(C(=O)Nc2ccc(N3CCN(C(=O)c4ccco4)CC3)cc2)c(F)c1 | inactive
31 | CCCNC(=O)N1[C@H](CNC(C)=O)[C@H](c2ccc(C3=CCCC3)cc2)[C@@H]1CO | inactive
32 | CC(=O)Nc1ccc2c(c1)C(=O)N(C)[C@@H]1CC[C@H](CC(=O)NC3CCCCC3)O[C@H]1CO2 | inactive
33 | CCN(C[C@H]1N[C@H](CO)[C@H]1c1ccc(-c2ccc(F)cc2)cc1)C(=O)COC | inactive
34 | c1cnc(N2CCN(Cc3c[nH]c4ccccc34)CC2)nc1 | inactive
35 | CN1C(=O)c2cc(NC(=O)c3cccs3)ccc2OC[C@H]2O[C@@H](CC(=O)NCCN3CCCCC3)CC[C@@H]21 | inactive
36 | COc1ccc(-c2cn3c(C)c(C(=O)Nc4cccc(NC(C)=O)c4)sc3n2)cc1 | inactive
37 | COCCN(C[C@H]1[C@@H](c2ccccc2)[C@H](CO)N1C(=O)C1CCC1)C(C)=O | inactive
38 | Cc1cc(C(F)F)n2ncc(C(=O)NCCc3ccccc3Cl)c2n1 | inactive
39 | CN(C[C@H]1N[C@@H](CO)[C@H]1c1ccc(-c2ccccc2)cc1)C(=O)C1CCC1 | inactive
